IDE exosite inh – insulin-degrading enzyme (human) exo-site inhibition. P14735. purified IDE, FL-6b probe fluorescence polarization; hits give low values. z-score at 20 µM. hit rate 6.3% among 17,000;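 active = z-score of -3 or lower, meaning strong loss of probe binding signal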;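 also: His-tagged human IDE residues 42-1019 made in E. coli with 30 nM FL-6b probe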
Numbers without * were called inactive; ! = a repeat was not active. The full list was thinned out, with hits kept by preference.

SMILES	IDE exosite inh
CC(C)[C@@H]1COCc2cnnn2CCC[C@@H](C)C(=O)N1	-0.25
O=S(=O)(c1cccc(F)c1)N1CC[C@@H]2[C@H](CO)Nc3ccc(C#Cc4ccccc4F)cc3[C@@H]21	1.5
COc1cccc(S(=O)(=O)N2C[C@@H]3N[C@H](C2)C3c2ccc(-c3ccccc3OC)cc2)c1 (some centres not stated)	-2.2
CO[C@@H]1CN(C)C(=O)c2cc(NC(C)=O)ccc2OC[C@@H](C)N(Cc2ccncc2)C[C@@H]1C	0.27
OC[C@@H]1[C@H](c2ccc(-c3ccccc3)cc2)[C@@H]2CN(Cc3ccccn3)CCCCN12	-3*
OC[C@@H]1[C@@H](c2ccc(C#Cc3ccccc3F)cc2)[C@@H]2CN(Cc3cncnc3)CCCCN12	-6.3*
Cc1ccccc1S(=O)(=O)N1CCCCN2[C@H](CO)[C@@H](c3ccc(-c4cccnc4)cc3)[C@H]2C1	-0.049
CN(C)C(=O)c1cccc(-c2ccc([C@@H]3[C@@H](CO)N(C(=O)C4CCCCC4)[C@H]3C#N)cc2)c1	4.6
Cc1cccc(-c2ccc([C@@H]3[C@@H](CO)N4C(=O)CN(C(=O)Cc5ccccn5)C[C@@H]34)cc2)c1	-12*
Cc1cccc(-c2ccc([C@@H]3[C@@H](CO)N4CCCCN(C(=O)NC(C)C)C[C@@H]34)cc2)c1	-5.5*
CCCNC(=O)N1C[C@@H]2N[C@H](C1)C2c1ccc(-c2ccc(OC)cc2)cc1 (some centres not stated)	-0.56
CN(C)C(=O)c1cccc(-c2ccc3c(c2)[C@@H]2[C@@H](CCN2C(=O)Nc2ccc(F)cc2)[C@H](CO)N3C)c1	0.88
CS(=O)(=O)N1CC(=O)N2[C@@H](CO)[C@H](c3ccc(C#Cc4cccc(F)c4)cc3)[C@@H]2C1	-2.9
O=C1CCCCn2nncc2COC[C@H](Cc2ccccc2)N1	-0.91
OC[C@H]1[C@H](c2ccc(/C=C/c3ccccc3)cc2)[C@@H]2CN(Cc3cccnc3)CCCCN12	-2.4
N#C[C@@H]1[C@H](c2ccc(C#Cc3ccc(F)cc3)cc2)[C@@H](CO)N1C(=O)C1CCCC1	-0.026

Bioassay records deposited in PubChem BioAssay by Broad Institute.
